# Assay results reported in PubChem BioAssay AID488969 (Vanderbilt High Throughput Screening Facility, 2010).
# Whole data set: some 110,000 compounds, median “z-score” near -0.1, cut for the highest 2% near 2. For the sample, the highest values were picked, then their nearest neighbours and some compounds at random. Activity calls are given as the source filed them.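 The calls were made as follows: active = z-score in the third read window above 3 or below -3; inactive = the rest.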
# Molecular target: Metabotropic glutamate receptor 8 (Rattus norvegicus) (UniProt P70579)
# Sequence (P70579 whole entry, looked up): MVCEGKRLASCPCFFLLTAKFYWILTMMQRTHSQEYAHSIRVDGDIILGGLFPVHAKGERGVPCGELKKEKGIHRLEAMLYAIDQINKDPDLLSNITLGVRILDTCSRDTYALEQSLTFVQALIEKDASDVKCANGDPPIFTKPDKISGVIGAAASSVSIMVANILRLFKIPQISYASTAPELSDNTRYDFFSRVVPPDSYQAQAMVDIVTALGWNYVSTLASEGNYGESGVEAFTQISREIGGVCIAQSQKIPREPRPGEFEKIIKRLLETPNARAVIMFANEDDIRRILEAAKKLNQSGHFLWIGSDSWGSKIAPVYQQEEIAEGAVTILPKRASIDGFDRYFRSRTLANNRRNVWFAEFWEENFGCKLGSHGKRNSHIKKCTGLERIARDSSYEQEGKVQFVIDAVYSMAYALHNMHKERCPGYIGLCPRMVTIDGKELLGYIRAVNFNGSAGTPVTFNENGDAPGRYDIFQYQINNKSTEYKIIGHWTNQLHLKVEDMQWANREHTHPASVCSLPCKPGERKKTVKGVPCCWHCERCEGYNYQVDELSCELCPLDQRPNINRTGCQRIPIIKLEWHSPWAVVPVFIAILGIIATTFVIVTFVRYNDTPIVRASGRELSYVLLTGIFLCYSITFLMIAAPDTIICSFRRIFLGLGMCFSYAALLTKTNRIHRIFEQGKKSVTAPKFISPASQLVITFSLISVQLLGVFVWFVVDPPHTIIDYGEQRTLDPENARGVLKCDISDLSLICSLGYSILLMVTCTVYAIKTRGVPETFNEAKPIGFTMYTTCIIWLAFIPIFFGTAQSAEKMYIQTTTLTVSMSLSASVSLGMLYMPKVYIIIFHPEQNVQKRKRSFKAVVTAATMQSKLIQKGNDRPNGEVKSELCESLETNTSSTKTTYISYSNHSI
# Assay: mGluR8 Gi/Go-coupled signaling modulation – cell-based, rat, thallium flux, HTS, primary screen (AID 488969)
# Settings: HEK293 rat mGluR8, GIRK (G protein-gated inwardly rectifying potassium channel) thallium flux, FluoZin2; at 10 µM; stronger effect = higher value; submaximal glutamate (EC20) added with thallium
row,Structure (SMILES),z-score
1,O=c1c2c3c(sc2nc2n1CCCC2)CCCCC3,-0.277
2,O=C(c1ccc2snnc2c1)N1CCN(c2ccccn2)CC1,-0.329
3,CCn1c(=S)[nH]c2cc(C(=O)OC)ccc2c1=O,7.77 (active)
4,C/C(=N/NC(=O)CNc1ccc(C)cc1)c1ccc(Br)s1,0.214
5,CCCCC(=O)Nc1ccccc1C(=O)N1CCOCC1,0.0261
6,Cc1cc(C)nc(N2CCCC(C(=O)NCCc3ccc(F)cc3)C2)n1 (configuration not stated),3.52 (active)
7,COc1ccc(C(CCNCc2ccccc2F)c2ccc(F)cc2)cc1 (configuration not stated),3.61 (active)
8,Cc1nc2ccccc2c(=O)n1/N=C/c1ccc(O)cc1,0.481
9,CC(=O)Nc1ccc(NC(=S)NC(=O)c2ccc([N+](=O)[O-])cc2)cc1,-0.11
10,O=C(CN1C(=O)c2ccccc2C1=O)Nc1ccc2c(c1)OCO2,-0.335
11,FC(F)Sc1ccc(NC(=S)NC2CCCCC2)cc1,-0.326
12,Cc1ccnc(N2CCC(C(=O)NNC(=O)COc3cccc4ccccc34)CC2)n1,0.336
13,CCCC(=O)NC1C2CC3CC(C2)CC1C3 (configuration not stated),0.313
14,CCN(CC)S(=O)(=O)c1ccc(NC(=O)C2CCCO2)cc1 (configuration not stated),-0.205
15,Cc1ccc(S(=O)(=O)CCc2nc3ccccc3s2)cc1C,-0.169
16,O=C(Cc1ccccc1)NC(=S)Nc1cc(C(F)(F)F)ccc1Cl,0.00533
17,CCOC(=O)Cc1csc(NC(=O)c2ccc(Cl)nc2)n1,0.0254
18,OCCN(CCO)CC(O)COCCC12CC3CC(CC(C3)C1)C2 (configuration not stated),0.239
19,CCn1nnc(-c2ccccc2NC(=O)c2cc(OC)cc(OC)c2)n1,-0.139
20,Cc1ccc(-c2cc(-c3n[nH]c(=S)o3)c3ccccc3n2)cc1,8.6 (active)
21,Cc1ccc(C)c(Nc2nc3nonc3nc2N2CCOCC2)c1,0.382
22,CCn1c2ccccc2c2cc(NC(=O)CC(C)=O)ccc21,-0.32
23,O=C(NC(NC(=S)Nc1ccccc1C(=O)O)C(Cl)(Cl)Cl)c1ccco1 (configuration not stated),-0.106
24,O=c1c2ccc(Cl)cc2[nH]c(=S)n1Cc1cccnc1,2.08

row,Structure (SMILES),z-score
1,Cc1ccnc(NC(=S)NC(=O)c2cccs2)c1,7.29 (active)
2,CCc1ccc2c(c1)c(N=NC1=NC(=O)CS1)c(O)n2CC,2.98
3,CCCCn1c(=O)c(C(=O)c2ccccc2)nc2ccccc21,-0.617
4,O=C(CN(C(=O)Cn1nnc(-c2cccs2)n1)c1ccc2c(c1)OCCO2)NC1CCCCC1,-0.0843
5,CCn1c(-c2cc(-c3ccccc3OC)nc3ccccc23)n[nH]c1=S,0.152
6,O=C(Nc1nnc(C2=COCCO2)o1)c1ccc(Cl)cc1,0.709
7,CCOC(=O)c1nc2cc3n(c(CC(C)C)c-2c1C)CC(C)=C3C,0.604
8,Cc1ccc(CNC(=S)Nc2ccc(OC(F)F)cc2C)cc1,-0.531
9,O=C(NC(NC(=O)c1ccccc1)C(=O)c1ccccc1)c1ccccc1,-0.143
10,O=C(Nc1ccccc1)C(=O)Nc1ccccn1,-0.125
11,Cn1nnc(NC(=O)c2ccc3ccccc3c2)n1,-1.31
12,O=C(Cn1nnc(-c2ccccc2)n1)N=Nc1c(O)[nH]c2ccccc12,-0.0918
13,O=C(NN=C1CCCCCCC1)C(=O)NC1CCCCC1,0.327
14,COc1ccc(/C=C2\N=C(SC)SC2=O)cc1OC,-0.325
15,CN1CCN(S(=O)(=O)c2cccc(S(=O)(=O)c3ccc(Cl)cc3)c2)CC1,0.2
16,O=C(CCSc1ccc(Cl)cc1)NC1CCCCC1,-0.109
17,CNC(=S)NNC(=O)Cc1ccc(O)cc1,0.306
18,CCN(CC)S(=O)(=O)c1ccc(C(=O)NCc2ccc3c(c2)cc(C)n3C)cc1,-0.388
19,Cc1cc(C)n(-c2ccc(C)c(Cl)c2)n1,-0.078
20,COc1ccc(CNC(=O)CSCc2cnn(-c3ccccc3)c2-n2cccc2)cc1,0.0302
21,CC(=O)c1cnn(-c2cc(Oc3ccc(F)cc3)ncn2)c1C,0.354
22,CCCCn1c(-c2csc3ccccc23)n[nH]c1=S,2.3
23,O=C(NCCCn1ccnc1)Nc1ccc(Cl)c(Cl)c1,3.92 (active)
24,Cc1cc(C)c(NC(=O)C2CCCCN2C)c(C)c1 (configuration not stated),-0.0533

row,Structure (SMILES),z-score
1,O=C1Nc2ccccc2C12OCC1(CO2)COC2(OC1)C(=O)Nc1ccccc12 (configuration not stated),3.45 (active)
2,O=C(Nc1nnc(-c2ccc3c(c2)CCCC3)o1)c1ccc(Cl)cc1Cl,15.6 (active)
3,COc1cc(C(C)=O)ccc1COc1ccc(C(=O)OCC(=O)NC(C)(C)C)cc1OC,-0.573
4,CCCC1Cc2nc(N3CCCCC3)c(C#N)cc2CO1 (configuration not stated),0.443
5,COc1ccc2nc(N=Nc3ccc(N(C)C)cc3)sc2c1,0.141
6,Cc1cc(=O)[nH]c(SCC(=O)N2CCCc3ccccc32)n1,0.265
7,COCc1cc(=O)[nH]c(Nc2nc(C)c3cc(OC)ccc3n2)n1,-0.401
8,O=C1CCCN1CN(C(=O)c1ccc2c(c1)OCO2)c1cccc(Cl)c1,-0.21
9,O=C(CSc1nc(-c2ccco2)cc(C(F)(F)F)n1)NCCc1ccccc1,0.104
10,Cn1c(N)c(C(=O)CCl)c(=O)n(C)c1=O,0.0911
11,Cc1ccccc1OCCCC(=O)Nc1ccc2c(c1)OCO2,0.157
12,Cc1cc(OCC(=O)O)c2ccccc2n1,-0.146
13,CC1C/C(=N/N=C2/NC(=O)CS2)CC(C)(C)C1 (configuration not stated),-0.18
14,CCC(C)c1ccccc1NC(=O)COC(=O)c1ccc2c(c1)S(=O)(=O)c1ccccc1C2=O (configuration not stated),2.17
15,O=C1OC2(CCCCC2)OC(=O)C1=CNc1ccc2c(c1)OCO2,0.207
16,COc1ccc(OC)c(S(=O)(=O)NCc2csc(-c3ccccc3)n2)c1,-0.245
17,COc1ccc(C(=O)NNC(=S)NC(=O)c2ccco2)cc1,2.99
18,C=CCSc1nnc(Cc2cc(=O)[nH]c(=O)[nH]2)n1-c1cc(C)ccc1C,-0.111
19,Cc1nn(C)cc1CNC(=O)Nc1cccc(Cl)c1,0.0377
20,S=c1[nH]nc(-c2ccncc2)n1Cc1ccco1,-0.198
21,NC(N)=N/N=C/c1ccc(OCc2ccccc2)cc1,0.177
22,Fc1ccc(CN2C3=NCCCN3c3ccccc32)cc1,-0.37
23,N=c1c2c(ncn1CCN1CCOCC1)Oc1ccc3ccccc3c1C2c1ccccc1 (configuration not stated),4.03 (active)
24,Cc1cccc(-n2nc3c([n+]2[O-])CCc2nonc2-3)c1C,-0.912
